Bioassay records as filed in PubChem BioAssay.
Pf growth 48h – Primary qHTS for delayed death inhibitors of the malarial parasite plastid, 48 hour incubation; AID 504832, 2011; P. falciparum luciferase growth in erythrocytes, 48 h; Potency, µM (series often up to 28.7 µM), inactives show top-dose activity change, negative = inhibition, most hits filed as inhibitors; 310,000 compounds, 5.9% hits; further: potency means the concentration at half of the fitted maximal effect; on the % scale 0 is the no-effect control and ±100 the full control effect
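In quantitative HTS format, infected erythrocytes bearing luciferase-reporter parasites were treated for a single generation at 37 C. Luminescence after adding detection reagent served as the growth measure.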
Pf growth 96h – Primary qHTS for delayed death inhibitors of the malarial parasite plastid, 96 hour incubation. Potency, µM (doses to about 28.7 µM), for inactives: at the top dose activity change, negative = inhibition, most hits filed as inhibitors. AID 504834, 2011. 320,000 compounds, 6.9% hits. P. falciparum luciferase reporter growth, 96 h; further: potency means the concentration at half of the fitted maximal effect; on the % scale 0 is the no-effect control and ±100 the full control effect
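Cell-based qHTS: luciferase-tagged P. falciparum in erythrocytes (2% hematocrit, 0.05% parasitemia final) incubated with compounds for 96 hours, 37 C, 5% CO2; luciferase detection reagent then added and luminescence measured.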
Shiga inhibitor – A qHTS for Small Molecule Inhibitors of Shiga Toxin | inhibition, % at 38.7 µM | Vero cells, Shiga toxin protein synthesis inhibition reporter | 290,000 compounds, 9.2% hits; in the data active means inhibition mostly above about 28%, no sharp cut-off; inactive means mostly below about 43%; further: 0% is about no effect
Cycloheximide cs – Cycloheximide Counterscreen for Small Molecule Inhibitors of Shiga Toxin | AID 2314, 2010 | max response, % | cell reporter, cycloheximide protein synthesis inhibition counterscreen | 300,000 compounds, 12% hits; in the data active means max response mostly above about 13%, no sharp cut-off; inactive means mostly below about 14%; further: read at 38.3 µM for the half of the compounds with a filed dose; 0% is about no effect
FBPA Giardia inh – qHTS Assay for Inhibitors of Fructose-1,6-bisphosphate Aldolase from Giardia Lamblia. A8B2U2. purified Giardia FBPA. 290,000 compounds, 0.71% hits. Potency, µM (highest dose often 59.6 µM), without a hit: at the top dose activity, negative = inhibition, hits mostly inhibitors; further: potency means the concentration at half of the fitted maximal effect; on the % scale 0 is the no-effect control and ±100 the full control effect; nearly all actives have a fitted effect of over 55% in size
Target sequence (A8B2U2 whole entry, looked up): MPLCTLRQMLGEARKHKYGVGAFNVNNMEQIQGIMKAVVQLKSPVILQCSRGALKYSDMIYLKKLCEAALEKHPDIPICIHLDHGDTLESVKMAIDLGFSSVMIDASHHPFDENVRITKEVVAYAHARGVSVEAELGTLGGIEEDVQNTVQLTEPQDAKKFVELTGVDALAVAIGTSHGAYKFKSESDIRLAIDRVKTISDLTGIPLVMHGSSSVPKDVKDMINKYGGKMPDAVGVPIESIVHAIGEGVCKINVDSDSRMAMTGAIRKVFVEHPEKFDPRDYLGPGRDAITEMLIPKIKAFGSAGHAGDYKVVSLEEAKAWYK
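Giardia FBPA (40 nM reagent) was preincubated 10 min at RT with compound (up to 57.5 uM final), then substrate plus GAPDH/TPI/NAD/arsenate coupling system with diaphorase/resazurin was added; resorufin fluorescence (525/598 nm) was read after 20 min.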
NS1 inh – qHTS Assay for Inhibitors of Influenza NS1 Protein Function; Potency, µM (highest dose often 46.1 µM), inactives show at the top dose activity, positive = more growth; 270,000 compounds, 0.4% hits; calls by dose curve; further: potency means the concentration at half of the fitted maximal effect; actives are rising curves; nearly all actives have a fitted effect of over 50% in size
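S. cerevisiae expressing influenza A NS1, grown in glucose, washed, then diluted 1:100 into pH 6.0 -URA galactose medium with 23 nl compound. Growth recovery read as OD600; NS1-free strain serves as control.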
* marks the source's active call; other numbers are inactive results; i = inactive; ? = inconclusive; . = no result given; [ ] = remark or other dose. A selection: hits, their analogues and other compounds. The true share with any hit is near 21%. Unless noted, the call rests on the fitted dose curve; in most records, active means well fitted curve in the direction sought with a large enough effect; inconclusive means small, poorly fitted or top-dose-only effect, or another doubt; inactive means no such curve, though single readings can be large; an effect the other way counts as inactive or inconclusive.

SMILES	Pf growth 48h	Pf growth 96h	Shiga inhibitor	Cycloheximide cs	FBPA Giardia inh	NS1 inh
Cn1cc(SCC(=O)Nc2nccs2)c2ccccc21	62%	70%	83*	40*	-22%	-16%
CCOc1ccc(C2C(C(=O)c3ccco3)=C(O)C(=O)N2CCCn2ccnc2)cc1OC (centres undefined)	26%	28%	11	16*	.	2%
Cc1ccc(C(C(=O)NC2CCCC2)N(C(=O)Cc2cccs2)c2ccc(C)c(C)c2)o1 (centres undefined)	10µM*	10µM*	11	7	1%	-3%
Cc1cccc(Nc2nc(-c3sc(C)nc3C)cs2)c1	18%	?	50*	29*	6%	8%
N/C(Cc1cccs1)=N\OC(=O)COc1ccccc1	.	?	33	22*	2%	-4%
CN1CCN(c2ncc3nc(-c4ccccc4)c(=O)n(CCc4ccccc4)c3n2)CC1	.	.	.	.	6%	.
CCS(=O)(=O)N1CCC(C(=O)NCCc2ccc(C)cc2)CC1	4%	?	13	-4	3%	-12%
O=c1/c(=C/c2ccccn2)sc2nc3ccccc3n12	176%	153%	126*	36*	-10%	-1%
COc1ccc(SCC(=O)c2cc(C)c(OC(=S)N(C)C)c(C)c2)cc1	?	.	67	48*	-4%	-8%
C[C@@H](NC(=O)C1(c2ccccc2)CCN(C(=O)OC(C)(C)C)CC1)C(=O)N[C@@H](C(=O)O)c1ccccc1	-6%	18%	-4	-1	3%	15%
S=C(NCC1CCCO1)Nc1ccccc1 (centres undefined)	43%	43%	6	1	1%	5%
COc1ccc(/C=N/N=C(\N)c2nonc2N)cc1	i	1.3µM*	44*	15	1%	.
CCOc1cc(C(=S)N2CCCC2)ccc1OCc1ccccc1	0%	?	-8	5	-2%	-32%
O=C(CCSc1nnc(-c2ccccc2)o1)N1CCOCC1	26%	37%	34	14	1%	-10%
C[C@@H](C(=O)NC1CCCCC1)N1C(=O)N2CCc3c([nH]c4ccccc34)[C@@]2(C)C1=O	45%	?	3	-3	-11%	-1%
c1ccc(Nc2nc(-c3ccc4c(c3)OCO4)nc3ccccc23)cc1	.	.	.	.	-24%	.
COc1ccc(C(=O)NNC(=S)NC(=O)c2ccco2)cc1	?	?	10	10	6%	-142%
CN(C)S(=O)(=O)c1cccc(C(=O)C2=C3SC=C(c4ccccc4)N3CC2)c1	-19%	3.3µM*	12	3	5%	-5%
O=C(NC1CC1)C1CCN(S(=O)(=O)c2ccc(Cl)cc2)CC1	1.7µM*	7%	-18	-5	5%	6%
CC1(c2ccccc2)NC(=O)N(CC(=O)N2CCN(S(=O)(=O)c3cccc([N+](=O)[O-])c3)CC2)C1=O (centres undefined)	?	-1%	.	.	.	.
Cc1ccccc1-c1nnc(SCCC(=O)N2CCOCC2)o1	95%	?	70*	23*	7%	.
COc1ccccc1CN1CC[C@@]2(CCCN(C(=O)c3cccc(F)c3)C2)C1	.	.	.	.	-16%	.
O=C(Nc1cccc(Br)c1)c1ccc(OC2CSC2)cc1	368%	?	147*	43*	-11%	.
Cc1cc(NC(=O)C(C)SCC(=O)Nc2cc(C(F)(F)F)ccc2N2CCOCC2)no1 (centres undefined)	-8%	?	.	.	.	.
CCOC(=O)c1oc2cccc(O)c2c1C	81%	64%	63*	32*	-1%	-117%
SMILES	Pf growth 48h	Pf growth 96h	Shiga inhibitor	Cycloheximide cs	FBPA Giardia inh	NS1 inh
CCOC(=O)C1=C[C@]2(CC)CCCN3CCc4c(n1c1ccccc41)[C@@H]32	5.2µM*	3.7µM*	33	3	-12%	4%
O=C(CNc1ccc(Br)cc1)c1ccccc1	?	9%	21	18*	-1%	-21%
N=c1c(S(=O)(=O)c2ccc(Br)cc2)cc2c(=O)n3ccccc3nc2n1C1CCCC1	10µM*	12µM*	-7	0	.	23%
CN1C(=O)/C(=C/c2ccc(OCc3ccc(F)cc3)cc2)NC1=S	1%[0.00184 µM]	-20%	1	5	1%	-8%
COc1ccc(-c2cn3nc(SCC(=O)NCC4CCCO4)ccc3n2)cc1 (centres undefined)	18%	8%	61*	26*	.	-4%
CCN1C(=O)/C(=C2\SC(=S)N(CCCOC)C2=O)c2ccccc21	?	10µM*	-12	-2	1%	-3%
Cc1ccc(S(=O)(=O)N[C@H]2COC(=O)[C@H](C)COC(=O)[C@H](C)NC(=O)C/C=C\[C@H]2C)cc1	.	.	.	.	2%[12.9 µM]	.
CCOC(=O)c1sc(=N)n(-c2ccc(OC)cc2)c1C	49%	7%	102	28*	-1%	-10%
O=c1c2c(nc3cc(-c4ccccc4Cl)[nH]n13)CCS2	-56%	-28%	78*	38*	?	9%
COc1ccc(NC(=O)c2ccccc2)cc1	i	146%	.	.	.	.
Cc1cccc(C(=O)Nc2cccc(-c3cnc4ccccc4n3)c2)c1	?	?	59	12	5%	4%
CCCCCC(=O)Nc1ccc(N2CCN(CC)CC2)c(Cl)c1	9%	11%	103*	60*	-15%	-3%
